# Results reported in PubChem BioAssay AID1851 (National Center for Advancing Translational Sciences (NCATS), 2009).
# Hit rate of the full screen: of about 16,000 compounds, about 4,000 (25%) were called active. Roughly 26% stayed inconclusive and do not appear here. A selection follows. Unmarked numbers belong to inactive results. Calls come from the whole dose curve; as a rule, active = well fitted curve in the direction sought with a large enough effect; inconclusive = small, poorly fitted or top-dose-only effect, or effect the other way; inactive = no such curve, though single readings can be large or run the other way.
# Molecular target: Cytochrome P450 2C9 (Homo sapiens) (UniProt P11712)
# Sequence (P11712 whole entry, looked up): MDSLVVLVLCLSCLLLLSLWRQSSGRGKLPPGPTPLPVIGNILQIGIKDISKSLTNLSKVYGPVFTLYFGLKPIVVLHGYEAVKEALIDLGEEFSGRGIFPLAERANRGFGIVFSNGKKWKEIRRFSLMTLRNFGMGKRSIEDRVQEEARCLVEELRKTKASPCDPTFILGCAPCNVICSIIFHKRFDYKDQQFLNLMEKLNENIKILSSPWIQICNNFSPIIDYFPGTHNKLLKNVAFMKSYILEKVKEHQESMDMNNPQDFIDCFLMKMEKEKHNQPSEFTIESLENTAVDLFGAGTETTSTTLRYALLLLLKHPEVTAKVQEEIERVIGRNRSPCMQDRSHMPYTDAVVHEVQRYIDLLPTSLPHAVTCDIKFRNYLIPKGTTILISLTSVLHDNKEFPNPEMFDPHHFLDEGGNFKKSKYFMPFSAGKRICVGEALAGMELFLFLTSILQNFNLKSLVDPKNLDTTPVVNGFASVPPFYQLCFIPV
# Assay: Cytochrome panel assay with activity outcomes
# Conditions: recombinant CYP, pro-luciferin dealkylation, luminescence, p450-cyp2c9; series mostly up to 57.1 µM; activity, negative = inhibition: at the top concentration
# % is set by controls: 0 for no effect and ±100 for the full control effect.
Compound,"activity, negative = inhibition",AC50
Oc1ccc(Cl)cc1Cc1cc(Cl)cc(Cc2cc(Cl)ccc2O)c1O,–,2.51 µM (active)
Cc1ccc(S(=O)(=O)N(CC(=O)NCCC2=CCCCC2)Cc2ccccc2F)cc1,–,7.08 µM (active)
CC1CCC(C(=O)NC(C(=O)N2CCC(N3CCCCC3)CC2)C(C)C)CC1 (stereo not drawn),-14.4%,–
COc1ncc2nc(CCc3ccccc3)c(=O)n(C3CC3)c2n1,–,15.8 µM (active)
CS(=O)(=O)Nc1cccc(-c2nc(N3CCNCC3)c3ccccc3n2)c1,-1.92% [at 2.29 µM],–
Cc1ccccc1-c1nccc(NCCN2CCOCC2)n1,15.8% [at 2.29 µM],–
O=C1OC2CC3CC1CC(O)(C3)C2 (stereo not drawn),-15.4%,–
CC1CCCC(C)N1C(=O)c1ccccc1Nc1ccc(SC(F)F)cc1 (stereo not drawn),–,7.08 µM (active)
C/C(=N/NS(=O)(=O)c1ccc(C)cc1)c1cccc(NC(=O)c2cccc(Cl)c2)c1,–,3.98 µM (active)
CCOC(=O)c1c(-c2ccccc2)csc1NC(=O)c1cccc(N2C(=O)CCC2=O)c1,–,0.316 µM (active)
O=C(O)CC[C@@H](C(=O)O)N1C(=O)[C@@H]2[C@@H]3CC[C@H](C3)[C@@H]2C1=O,12.5% [at 11.4 µM],–
CN(C)CCOC(=O)C1(c2ccccc2)CCOCC1,-19.5%,–
COc1ccc(C2/C(=C(/O)c3ccccc3)C(=O)C(=O)N2CC(C)O)c(OC)c1 (stereo not drawn),-19.1%,–
O=C(CCS(=O)(=O)c1cccc2nsnc12)NC1CCCCC1,18.2%,–
O=C(Nc1ccc(-n2nncc2-c2ccco2)cc1)c1cc2ccccc2oc1=O,–,2.24 µM (active)
NC(N)=N/N=C\c1ccc(O)c(C(=O)O)c1,2.83% [at 11.4 µM],–
COc1ccccc1CNc1ncnc2ccc(-c3ccc(C(=O)N(C)C)cc3)cc12,0.573% [at 2.29 µM],–
N#Cc1ccc(CN2CCC3(CC2)CCN(C(=O)c2cc(C(F)(F)F)cc(C(F)(F)F)c2)CC3)cc1,-20.2%,–
Cc1ccc(S(=O)(=O)N[C@H]2COC(=O)[C@H](C)COC(=O)[C@H](C)NC(=O)C/C=C\[C@H]2C)cc1,2.34% [at 11.4 µM],–
COc1ccccc1C(c1nnnn1C(C)(C)C)N1CCN(Cc2ccncc2)CC1 (stereo not drawn),–,0.631 µM (active)

Compound,"activity, negative = inhibition",AC50
CCOc1ccc(NC(=S)N(Cc2ccc(Cl)cc2)Cc2ccco2)cc1,–,10 µM (active)
Cc1cc(C)n(-c2ccc(C(=O)Nc3cc(C(F)(F)F)ccc3N3CCOCC3)cc2)n1,–,0.0794 µM (active)
Cc1noc(C)c1C(=O)N1CCC2(CCCN(c3ccccc3)C2)CC1,9.43%,–
Cc1ccc(OCC(=O)NNC(=O)CCC(=O)Nc2ccc(C)cc2C)cc1,33.9%,–
CC1CN(C(=O)CN2C(=O)NC3(CCCCCC3)C2=O)CC(C)O1 (stereo not drawn),-2.81%,–
CCOC(=O)C1=C(CSc2nc3ccccc3s2)NC(=O)NC1c1cc(C)ccc1C (stereo not drawn),–,3.55 µM (active)
N#CC(C#N)=CNCCN1CCN(C=C(C#N)C#N)CC1,5.25% [at 11.4 µM],–
Cc1ccc2c(c1)N(CC(=O)NC1CCC(C)CC1)C(=O)CO2 (stereo not drawn),-22.9%,–
COc1ncc2nc(-c3cc(F)cc(F)c3)c(=O)n(CCC#N)c2n1,-11.8%,–
OC[C@H](S)CS,-14.4% [at 11.4 µM],–
Cc1cnc(CNc2ncncc2-c2ccc3c(c2)OCO3)cn1,15.7% [at 2.29 µM],–
Cc1cc(O)c(C(C)C)cc1CN1CCCCC1,-3.21% [at 11.4 µM],–
Cc1ccc(-n2ncc3c2ncn2nc(-c4ccco4)nc32)c(C)c1,-11.5%,–
Cc1n[nH]c(C)c1N=Nc1cc(Cl)ccc1Cl,1.79%,–
Cc1sc(NC(=O)C2CCCCC2)c(C#N)c1-c1ccccc1,–,15.8 µM (active)
COC(=O)Cn1c(=N)n(CCN2CCCCC2)c2ccccc21,-24.1%,–
CCc1cc2c(nc1CC)CCN(CC/C(C)=N/OC[C@@H](O)[C@@H]1O[C@@H]3OC(C)(C)O[C@@H]3[C@H]1O)C2,-13.5% [at 11.4 µM],–
Cc1ccccc1C(=O)Nc1cccc(NC(=S)NC(=O)c2cccs2)c1,–,3.55 µM (active)
Cn1cccc1C(=O)N1CCC2(CC1)CCN(c1ccccc1)CC2,10.5%,–
O=C(CN1CCN(c2ncccn2)CC1)NCCC1=CCCCC1,–,3.55 µM (active)

Compound,"activity, negative = inhibition",AC50
CCCNC(=O)OC[C@@H]1O[C@H](CCO/N=C\[C@@H](C)[C@H](OCc2ccccc2)C(C)C)C=C[C@@H]1Oc1ccc(OC)cc1,-22.3% [at 11.4 µM],–
CO[C@@H]1COC(=O)CC=C[C@@H](C)[C@@H]2C=C[C@H](O)[C@@H](COC(=O)[C@H](C)NC(=O)CC=C[C@H]1C)O2,-4.45% [at 11.4 µM],–
NS(=O)(=O)c1ccc(NC(=O)Nc2cccc3ccccc23)cc1,-9.47% [at 11.4 µM],–
OC1(c2ccc(OC(F)F)cc2)CSC(=Nc2cccnc2)N1C1CC1 (stereo not drawn),–,5.01 µM (active)
O=C(N/C(=C\c1cccnc1)C(=O)N1CCOCC1)c1cccc(Br)c1,-30.3%,–
Cc1cnc(CNc2nc(-c3ccccc3C)nc3ccccc23)cn1,18.8% [at 2.29 µM],–
CCOC(=O)C1=C(C)NC(C)=C(C(=O)OC)[C@@H]1c1cccc([N+](=O)[O-])c1,–,0.316 µM (active)
CCC(=O)N[C@@H]1Cc2ccccc2[C@@H](c2ccccc2)C1,-3.11%,–
O=C(c1cnccn1)N1CCC2(CCN(Cc3nccs3)CC2)CC1,6.72%,–
Cn1c(=O)c(C(=O)CN2CCOCC2)c(N)n(Cc2ccccc2)c1=O,–,inactive
COc1ccc2[nH]cc(CCNc3ccnc(-c4ccc(N(C)C)cc4)n3)c2c1,-7.16% [at 2.29 µM],–
CCCC[C@@H]1C[C@H]1C(NC(=O)c1cccs1)c1ccc(-c2ccccc2)cc1 (stereo partly drawn),–,1.58 µM (active)
O=c1nc(-c2ccccc2)cn[nH]1,16.6%,–
Cc1ccccc1-c1cncnc1Nc1ccccc1,-13.5% [at 2.29 µM],–
CCn1nc(C(=O)Nc2ccccc2C)c(Cl)c1Cl,-15.8%,–
CC1=NN(c2ccccc2)C(=O)C1C(=O)c1ccc(Cl)cc1 (stereo not drawn),–,0.562 µM (active)
COc1ccc2[nH]cc(CCNc3ncncc3-c3cccnc3)c2c1,0.571% [at 2.29 µM],–
CCOc1ccc(/C(O)=C2/C(=O)C(=O)N(CCCn3ccnc3)C2c2cccs2)cc1Cl (stereo not drawn),–,5.01 µM (active)
